Assay outcomes deposited in PubChem by National Center for Advancing Translational Sciences (NCATS).
Pf growth 48h – inhibits P. falciparum growth in the first generation, 48 h; P. falciparum luciferase growth in erythrocytes, 48 h; Potency, µM (series often up to 28.7 µM), inactives show at the highest dose activity change, negative = inhibition, most hits filed as inhibitors; hit rate 5.9% among 310,000; also: potency is read from the fitted curve at half-maximal effect; % is scaled to controls: 0 for no effect and ±100 for the full control effect
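Erythrocytes infected with P. falciparum carrying an integrated firefly luciferase reporter (2% hematocrit, 0.1% parasitemia final) were exposed to compounds in RPMI 1640 with 0.5% Albumax at 37 C, 5% CO2. Growth inhibition was scored as reduced luminescence.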
Sm TGR inh – blocks Schistosoma mansoni thioredoxin glutathione reductase | Q962Y6 | purified TGR, DTNB reduction, TNB absorbance 405 nm | Potency, µM (top dose mostly 114 µM), inactives show top-dose activity change, negative = inhibition, hits mostly inhibitors | hit rate 3% among 360,000 | AID 485364; also: potency is read from the fitted curve at half-maximal effect; % is scaled to controls: 0 for no effect and ±100 for the full control effect; nearly all actives have a fitted effect of over 60% in size
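First, TGR (20 nM dispensed) and NADPH were mixed with compound. Second, a 15 min room-temperature incubation followed. Third, further NADPH and then DTNB were added to start the reaction. Finally, TNB absorbance was monitored kinetically.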
HCV inhibitor – HCV inhibition; Huh7.5.1 HCVcc-Cre infection, luciferase reporter, 44 h; Potency, µM (doses to about 41.8 µM), inactives show at the highest dose activity change, negative = inhibition, hits mostly inhibitors; hit rate 3.4% among 340,000; AID 651820; also: potency is read from the fitted curve at half-maximal effect; % is scaled to controls: 0 for no effect and ±100 for the full control effect
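After 44 h co-culture of compound, cells and HCVcc-Cre (~0.5 moi), substrate is added for 15 min at room temperature and luciferase measured over 15 sec. Cells were seeded at 1,000/well and pre-cultured 4 h.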
HCMV antiviral – inhibitors of human cytomegalovirus | HFF cells, HCMV-luciferase reporter, 72 h; active compounds read low | activity change, negative = inhibition, % at 57.5 µM | hit rate 4.5% among 410,000 | AID 1259415; in the data active = activity change below about -60%; inconclusive = no clear call, values can overlap the other calls; inactive = above about -39%; also: % is scaled to controls: 0 for no effect and ±100 for the full control effect
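Two-dose cell screen: HFF monolayers treated with compounds and infected with luciferase-expressing HCMV at 1 PFU/cell, 72 h at 37C, then lysed for luciferase measurement.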
SARS PLpro yeast – inhibitors of SARS-CoV papain-like protease in yeast | S. cerevisiae expressing SARS-CoV PLpro, growth rescue | Potency, µM (top dose mostly 32.9 µM), for inactives: at the highest dose activity, positive = growth rescue, most hits filed as activators | hit rate 0.19% among 330,000 | AID 485353; calls by dose curve; also: potency is read from the fitted curve at half-maximal effect; 0% is about no effect; nearly all actives have a fitted effect of over 55% in size
Pf growth 96h – inhibits malaria parasite growth, 96 h. hit rate 6.9% among 320,000. Potency, µM (titrated, usually from 28.7 µM), for inactives: at the highest dose activity change, negative = inhibition, most hits filed as inhibitors. P. falciparum luciferase reporter growth, 96 h. AID 504834; also: potency is read from the fitted curve at half-maximal effect; % is scaled to controls: 0 for no effect and ±100 for the full control effect
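Delayed-death screen, second-generation endpoint: infected erythrocytes, 2% hematocrit, 0.05% parasitemia final; 96 hours at 37 C, 5% CO2; luciferase detection reagent; luminescence decrease equals reduced growth.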
Active calls of the source: *; ? = inconclusive; . = not tested or not shown. A selection: hits, their analogues and other compounds. The true share with any hit is near 15%. Unless noted, calls follow the shape of the dose curve; as a rule, active = well fitted curve in the direction sought with a large enough effect; inconclusive = small, poorly fitted or top-dose-only effect, or another doubt; inactive = no such curve, though single readings can be large; an effect the other way counts as inactive or inconclusive.

SMILES | Pf growth 48h | Sm TGR inh | HCV inhibitor | HCMV antiviral | SARS PLpro yeast | Pf growth 96h
COc1cc(OC)cc(C2=Cc3ccc(OC)cc3C(CC(C)=O)N2c2ccc(C#CCCO)cc2)c1 (configuration not stated) | . | . | . | -11 | . | .
COc1ccc(N=Nc2cc(C)c(O)c(CN3CCCCC3)c2)cc1 | 0.26µM* | ? | -16% | -16 | 1% | 0.26µM*
O=C1CC(=O)Nc2cc(S(=O)(=O)N3CCN(c4ccc([N+](=O)[O-])cc4)CC3)ccc2N1 | 12% | 11µM* | -3% | -1 | -2% | -21%
CC(C)NS(=O)(=O)c1ccc(CCC(=O)Nc2ccc3c(c2)OCCO3)cc1 | 4.7µM* | 0% | 17% | -18 | 22% | ?
Oc1ccc(NC(=S)Nc2ccccc2)cc1 | 86% | -6% | -4% | ? | ? | 64%
CCC(=O)OCC(=O)[C@@]1(OC(=O)CC)[C@H](C)C[C@@H]2[C@@H]3[C@H]([C@@H](O)C[C@@]21C)[C@]1(C)C=CC(=O)C=C1C[C@@H]3Cl | 2.6µM* | . | . | . | . | 4.1µM*
Oc1ccc(N2CCN(Cc3nc4ccccc4[nH]3)CC2)cc1 | -17% | ? | 11% | -16 | 4% | ?
COc1cc2c3nc4n(c(=O)c3n(CC(=O)NCC3CCCO3)c2cc1OC)CCS4 (configuration not stated) | 1% | 141% | 25% | -92* | -3% | 1%
COc1cccc(-c2csc(N3CCN(C(=S)Nc4cccc(Cl)c4)CC3)n2)c1 | ? | 9% | ? | -22 | -6% | -12%
O=C(N/N=C/c1ccc(Br)o1)c1ccc2c(c1)OCCO2 | 57% | -23% | 6% | 4 | -38% | 8%
CCC(C)(C)NC(=O)C(c1cccn1C)N(C(=O)Cn1nnc2ccccc21)c1ccc(F)cc1 (configuration not stated) | ? | 0% | ? | -17 | -4% | ?
Cc1ccccc1Cn1c(CN2CCc3ccccc3C2)nc2c1c(=O)n(C)c(=O)n2C | 13µM* | -10% | ? | 0 | -21% | ?
CC1(C)NC(=O)N(CCOCCSc2ccccc2)C1=O | 34% | -3% | 11% | 10 | 1% | 9.3µM*
CNC(=O)c1c(NC(=O)CCS(=O)(=O)c2ccc(F)cc2)sc(C)c1C | -23% | -8% | 13% | -22 | 0% | -1%
CN(C)P(=O)(Nc1cccc2ccccc12)Nc1cccc2ccccc12 | 4.7µM* | -1% | 8% | 92 | -1% | ?
CCOc1ccccc1NS(=O)(=O)c1cccs1 | 10% | 6% | 11% | -9 | 1% | .
CCC(C)(C)n1nnnc1C(c1cc2ccc(OC)cc2[nH]c1=O)N1CCc2ccccc2C1 (configuration not stated) | ? | ? | ? | -75* | 1% | .
COc1ccc(C(=O)CN2C(=O)NC3(CCCc4ccccc43)C2=O)cc1 (configuration not stated) | ? | 13% | -11% | -19 | . | 10µM*
Cc1cccc(Nc2nnc(SCC(=O)NC(=O)Nc3ccc4c(c3)OCCO4)s2)c1 | 26% | -13% | 2% | -96* | 23% | 3%
COc1ccc(OC)c(NC(=O)N2CCC3(CC2)Oc2ccccc2C(=O)N3Cc2ccccc2F)c1 | . | 13% | . | 6 | . | .
CC(=O)c1[nH]c(C)c(C(=O)NCc2ccc(Cl)cc2)c1C | . | -6% | . | -94* | . | .
COc1ccccc1NC(=O)CN(c1ccc(C(C)C)cc1)S(=O)(=O)c1c(C)noc1C | . | 1% | . | -15 | . | .
Cc1ccc(Cn2nnc3c(=O)n(CC(=O)N4CCN(c5ccccc5)CC4)cnc32)cc1 | ? | 2% | -30% | -65* | -3% | -17%
Cc1cc(C(=O)Nc2cccc3c2O[C@@H](CN(C)S(C)(=O)=O)[C@H](C)CN([C@@H](C)CO)C3=O)n(C)n1 | . | . | 12% | -12 | 24% | .
CC1(C)CC[C@]2(C(=O)O[C@@H]3O[C@H](CO)[C@@H](O)[C@H](O)[C@H]3O)CC[C@]3(C)C(=CCC4[C@@]5(C)CC[C@H](O[C@@H]6O[C@H](C(=O)O)[C@@H](O[C@H]7OC[C@@H](O)[C@@H](O)[C@@H]7O)[C@H](O)[C@H]6O)C(C)(C)C5CC[C@]43C)[C@@H]2C1 (some centres not stated) | . | . | 7% | 28 | 2% | .
SMILES | Pf growth 48h | Sm TGR inh | HCV inhibitor | HCMV antiviral | SARS PLpro yeast | Pf growth 96h
Fc1ccc(Nc2nc(SCc3cccc(Cl)c3)nc3ccccc23)cc1 | . | 3% | . | -95* | . | .
O=C(NCc1ccco1)[C@@H]1CSC2c3ccccc3C(=O)N21 (some centres not stated) | 9% | 32µM* | 7% | -18 | 3% | .
Clc1cccc(-c2ccc(-c3nc4ccccn4c3NCc3ccccc3)cc2)c1 | . | . | 14µM* | -80* | 7% | .
COC(=O)C(NC(=O)COc1ccccc1)(Nc1nc2c(s1)CCCC2)C(F)(F)F (configuration not stated) | ? | ? | 1% | -12 | -18% | 10µM*
COc1cccc(Nc2c(F)c(F)c(F)c(F)c2C(=O)O)c1 | -7% | 2% | 7% | 23 | 5% | 13µM*
Cc1cccc(-c2noc(-c3ccc(NCc4ccccc4)c([N+](=O)[O-])c3)n2)c1 | . | -4% | . | 11 | . | .
Cc1ccc(N(Cc2ccccc2)C(=O)Cc2ccc(S(=O)(=O)N3CCOCC3)s2)cc1 | 13µM* | 3% | ? | -26 | 1% | ?
O=C(C#Cc1ccccc1)Nc1ccc(F)cc1 | ? | -19% | ? | -102* | -8% | ?
O=C(/C=C/c1cccs1)Nc1cccc(NC(=O)/C=C/c2cccs2)n1 | 49% | -8% | ? | -25 | -46% | -17%
CCOC(=O)[C@H]1[C@H]2COc3ccc(C)cc3[C@@H]2N2C(=O)c3cc(Cl)ccc3NC(=O)[C@@]12C | ? | -12% | -15% | 5 | 0% | ?
COc1ccc(CN2C[C@]3(CO)O[C@@H](CO)C[C@@H]3S2(=O)=O)cc1 | . | . | -7% | 11 | 3% | .
CC1(C)CC(=O)C(CSC(=O)c2ccccc2)C(=O)C1 | . | . | . | -7 | . | .
COc1cccc(CNC(=O)c2ccc3c(c2)c(C)c(C)n3Cc2ccccc2)c1OC | . | 7% | . | ? | . | .
CCOC(=O)c1ccc(N2C(=O)c3n[nH]c(-c4cccs4)c3C2c2ccc(C(C)C)cc2)cc1 (configuration not stated) | . | 2% | . | -106* | . | .
NC(=O)NC(CC(=O)N1CCc2ccccc2C1)c1ccc(Cl)cc1 (configuration not stated) | 0% | -5% | 5% | -14 | . | 38%
COc1cc(CC(=O)Nc2cccc(C(F)(F)F)c2)cc(OC)c1OC | ? | 2% | ? | -71* | -11% | -24%
CN1CCN(c2ccc(S(=O)(=O)N3CCCCC3)cc2NC(=O)/C=C/c2ccc(OC(F)F)cc2)CC1 | 9.3µM* | -3% | ? | -13 | -1% | 7.4µM*
Cc1ccc(S(=O)(=O)Cc2ccc(C(=O)N3CCC4(CC3)OCCO4)o2)cc1 | 22% | 22µM* | 4% | 91 | 1% | .
Cc1cc(C)n2nc(SCC(=O)Nc3cc(Cl)ccc3C)nc2n1 | . | -4% | . | -8 | . | .
C#CCCC(=O)c1ccccc1/C=[N+](\[O-])c1ccccc1 | 1.2µM* | ? | -5% | 74 | 5% | ?
